Data: PubChem BioAssay AID2685 (National Center for Advancing Translational Sciences (NCATS), 2010)
Several values for one entry are separate records, joined by “and”; a condition that tells them apart may be missing. Identical values can stand only once. Screen size: about 320,000 compounds; about 2,100 (0.66%) were called active. Not shown: some 53% with an inconclusive outcome. Calls come from the whole dose curve; as a rule, active = well fitted inhibition curve with a large enough effect in the signal ratio, with a control signal flat (not every such curve was filed as active); inconclusive = small, poorly fitted or top-dose-only effect, or effect the other way, or a change in a side signal; inactive = flat fitted curve, though single readings scatter; the % refers to the signal ratio. Only a selection was taken, and actives are over-represented in it overall.

test: qHTS Assay for Lipid Storage Modulators in Drosophila S3 Cells; conditions: BODIPY lipid droplet fluorescence, 18-24 h, cells fed with added oleic acid; cell number change: measured here: cell count max response; series mostly up to 46.1 µM; lipid storage change, negative = inhibition: at the top concentration;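 for cell number change: cells counted by Cell Tracker Red CMTPX staining in the red channel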; for lipid storage change, negative = inhibition: % is set by controls: 0 for no effect and ±100 for the full control effect
Outline: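 Drosophila S3 cells got compounds at several concentrations plus oleic acid (400 uM solution). Laser-scanning cytometry with 488 nm excitation read lipid droplets at 500-530 nm and cells at 575-640 nm. Percent activity was relative to 20 uM Triacsin C.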
Potency is the fitted concentration of half-maximal effect.

| Structure (SMILES) | lipid storage change, negative = inhibition | cell number change [%] | outcome | Potency |
| --- | --- | --- | --- | --- |
| COc1ccc(NC2=NC3(CCCCC3)N=C(N)N2)cc1 | – | -9.76 | inactive | – |
| O=c1c2[nH]c3ccc(F)cc3c2ncn1Cc1ccncc1 | 4.58% (inactive) | 1.6 | – | – |
| COc1ccc(CNc2nc(-c3ccccc3)nc3ccccc23)cc1OC | 4% (inactive) | -4.67 | – | – |
| Cc1ccc(C(=O)OCC(=O)Nc2ccc3c(c2)OCO3)cc1S(=O)(=O)N1CCOCC1 | 12.5% (inactive) | -2.32 | – | – |
| CC[n+]1c(C)n(-c2ccccc2)c2ccc(C(=O)OC)cc21 | 0.792% (inactive) | 6.2 | – | – |
| C=CCN(c1ccc(C(=O)OC)cc1)S(=O)(=O)c1ccccc1 | 8.9% (inactive) | – | – | – |
| O=C(NCCCN1CCOCC1)c1sc2cc(Cl)ccc2c1Cl | 28.1% (inactive) | 0.814 | – | – |
| CC(C)(C)n1nc2c(c1NC(=O)c1ccc(Br)o1)CS(=O)C2 (stereo not given) | -2.21% (inactive) | 12.2 | – | – |
| CCCCN1C[C@H](Cc2ccccc2)[C@@H](CC(=O)NCc2ccc(OC)cc2)C1=O | -12.4% (inactive) | 2.91 | – | – |
| O=C(NNC(=O)c1csc(-c2cccnc2)n1)c1ccccc1 | -0.436% (inactive) | 5.13 | – | – |
| CC1=N/C(=C/c2cccnc2)C(=O)O1 | 0.341% (inactive) | -0.0715 | – | – |
| Cc1ccc(NC(=O)c2cccs2)cc1 | – | 20.8 | inactive | – |
| CCOc1ccc(NC(=O)CNS(=O)(=O)c2c(C)cc(C)cc2C)cc1 | – | – | – | 0.92 µM (active) |
| COc1ccc(NC2CCCN(C(=O)CSc3ccccn3)C2)cc1OC (stereo not given) | -17.1% (inactive) | -4.53 | – | – |
| COc1ccc(C2C(C(=O)c3ccc(C)o3)=C(O)C(=O)N2Cc2cccnc2)cc1OC (stereo not given) | – | 1.8 | – | 0.13 µM (active) |
| CCC(C(=O)NCc1ccco1)N(C(=O)CNS(=O)(=O)c1ccc(C)cc1)c1ccccc1F (stereo not given) | – | 11.8 | – | 1.16 µM (active) |
| Cc1cnc(C(=O)OCc2c(C)cc(C(C)(C)C)cc2C)cn1 | -22.9% (inactive) | 3.78 | – | – |
| O=C1c2cc3ccccc3c(-c3ccccc3)c2C(=O)N1c1ccccn1 | – | -7.79 | – | 23.1 µM (active) |
| Cc1c(CCOC(=O)CC23CC4CC(CC(C)(C4)C2)C3)sc[n+]1CC(=O)c1ccccc1 | -14.6% (inactive) | -7.33 | – | – |
| COc1ccccc1C(=O)Nc1nnc(SCC(=O)NCc2ccco2)s1 | – | -7.8 | – | 20.6 µM (active) |
| O=S(=O)(NCC(c1ccco1)N1CCN(c2ccccc2)CC1)c1ccc(F)cc1 (stereo not given) | 8.16% (inactive) | 9.35 | – | – |

| Structure (SMILES) | lipid storage change, negative = inhibition | cell number change [%] | outcome | Potency |
| --- | --- | --- | --- | --- |
| Cc1ccc(N(C(C)C(=O)O)S(=O)(=O)c2c(C)n[nH]c2C)cc1 (stereo not given) | 14.2% (inactive) | 2.85 | – | – |
| O=C(NNc1nc2c(F)cccc2s1)C1COc2ccccc2O1 (stereo not given) | – | – | inactive | – |
| CN1CCCN(C(=O)c2ccccc2Cl)CC1 | -22.4% (inactive) | -6.61 | – | – |
| COc1cc(/C=C(\C#N)C(=O)NCc2cccs2)ccc1O | -8.42% (inactive) | -0.911 | – | – |
| c1ccc(N2CCN(c3ncccn3)CC2)cc1 | -29.3% (inactive) | -7.61 | – | – |
| CCN(CC)CCCn1c(=S)[nH]c2cc(C(=O)OC)ccc2c1=O | – | 12.4 | – | 3.66 µM (active) |
| Cc1cc(-c2nn(C)c(=O)c3ccccc23)ccc1CNC(=O)NC1CCCCC1 | 11.4% (inactive) | 19.3 | – | – |
| COCCOC(=O)/C(C#N)=C/c1cn(Cc2ccccc2)nc1-c1cccnc1 | -14.1% (inactive) | -16.4 | – | – |
| CS(=O)(=O)NCc1ccc(C(=O)NC2CCCCC2)cc1 | – | – | inactive | – |
| COc1ccc(-c2cc(CCCC(=O)NCCc3cc(OC)ccc3OC)no2)cc1 | -25.3% (inactive) | 4.57 | – | – |
| CCCn1c(O)c(N=NC(=O)CNC(=O)c2cccnc2)c2ccccc21 | 22.8% (inactive) | 6.42 | – | – |
| O=C(CN1CCN(C(=O)CNC(=O)c2ccc3c(c2)OCO3)CC1)Nc1ccccc1Cl | – | 2.76 | inactive | – |
| CC(=O)NCCc1ccc(S(=O)(=O)N2CCOCC2)cc1 | – | -15.6 | – | 18.4 µM (active) |
| O=C(O)CCCN=C1NC2(CCCC2)Cc2ccccc21 | 6.16% (inactive) | 11.6 | – | – |
| Cc1ccc(SCc2nc3ccccc3n2CC(=O)Nc2c(C)cccc2C)cc1 | -6.68% (inactive) | 5.98 | – | – |
| COc1ccc(NC(C)c2ccccc2)cc1 (stereo not given) | – | -5.31 | inactive | – |
| COc1cccc(N2C(N)=NC(N)=NC2(C)C)c1 | -15.5% (inactive) | -1.01 | – | – |
| O=C(CN(C(=O)c1csnn1)c1cccc(F)c1)NCc1ccc2c(c1)OCO2 | 4.68% (inactive) | 8.12 | – | – |
| O=C(NCC1CCCC(CNC(=O)Nc2ccc(Cl)cn2)C1)Nc1ccc(Cl)cn1 (stereo not given) | – | -15.8 | – | 0.082 µM (active) |
| CC(C)N(C(=O)Cn1c(=O)oc2ccccc21)c1ccccc1 | -14.7% (inactive) | 12.3 | – | – |
| CC(C(=O)O)c1cccc(C(=O)c2ccccc2)c1 (stereo not given) | – | – | – | 23% and -14% |

| Structure (SMILES) | lipid storage change, negative = inhibition | cell number change [%] | outcome | Potency |
| --- | --- | --- | --- | --- |
| CSCc1ccc(C(=O)NC2CC(C)(C)Cc3c2cnn3-c2ccc(F)cc2)o1 (stereo not given) | – | -25.2 | – | 25.9 µM (active) |
| CSc1nc(=S)n(-c2ccccc2)c(C)c1C(C)=O | -5.3% (inactive) | -14.2 | – | – |
| O=C(CCS(=O)(=O)c1ccccc1)Nc1ncc([N+](=O)[O-])s1 | – | -3.6 | – | 4.61 µM (active) |
| Cc1ccc(N(C)S(=O)(=O)c2cccc(C(=O)NCC(c3ccco3)N3CCCC3)c2)cc1 (stereo not given) | – | -25.8 | – | 7.31 µM (active) |
| O=C(COC(=O)c1c2c(nc3ccccc13)CCCC2)c1cccs1 | -22.3% (inactive) | 9.93 | – | – |
| CC(=O)Cc1nsc(NC(=O)c2ccc(-c3cc(Cl)ccc3Cl)o2)n1 | 12.3% (inactive) | 15.1 | – | – |
| CC1CCN(C(=O)c2cc(Cl)nc3ccccc23)CC1 | – | -4.42 | inactive | – |
| COc1ccc(NC(=O)N2CCCC(C(=O)Nc3ccccc3OC)C2)cc1 (stereo not given) | 28.8% (inactive) | 0.427 | – | – |
| CCC(=O)N/N=C/c1ccc(-c2ccc([N+](=O)[O-])cc2)o1 | 20.1% (inactive) | 3.62 | – | – |
| O=C(CCCSc1ccc(Cl)cc1)Nc1cc(S(=O)(=O)N2CCOCC2)ccc1O | 5.44% (inactive) | -18.8 | – | – |
| COc1cc(C(=O)NC(C)c2ccc(S(N)(=O)=O)cc2)ccc1OCC(=O)N1CCOCC1 (stereo not given) | 29.2% (inactive) | 9.66 | – | – |
| O=C(CCC1CCCC1)Nc1ccccc1-c1ccccc1 | 4.16% (inactive) | -0.161 | – | – |
| O=C(COC(=O)C1CC1)NCc1ccccc1 | 7.58% (inactive) | – | – | – |
| Cn1nc(-c2ccccc2)c(CO)c1Oc1cccc(C(F)(F)F)c1 | 14.8% (inactive) | 9.06 | – | – |
| COc1ccc(CC(=O)NC2CC2)cc1OC | – | 20.4 | inactive | – |
| Cc1ccc(N=Nc2ccc(C)cc2NC(=O)Nc2ccccc2F)cc1 | -11.3% (inactive) | 4.52 | – | – |
| COC(=O)C1(Cc2cc(-c3cccc(Br)c3)no2)CCN(C(=O)OC(C)(C)C)CC1 | 36% (inactive) | 7.19 | – | – |
| COC(=O)c1ccc(COC(=O)Cc2n[nH]c(=O)c3ccccc23)cc1 | 16% (inactive) | – | – | – |
| CC1(C(=O)NCc2ccc(Cl)c(Cl)c2)Oc2cccnc2NC1=O (stereo not given) | 25.5% (inactive) | – | – | – |
| CCCCC[n+]1ccn(C2=C([O-])c3ccccc3C(=O)/C2=N\S(=O)(=O)c2ccc(Br)cc2)c1 | – | – | inactive | – |
